Results from the supplement of paper PMC3334620.
In all, about 33,000 sequences were measured (“E-score (-0.5 to 0.5)”: median about -0.021, highest 2% from about 0.32 on). Shown is part of a subset that was picked to be rich in the highest values.

What follows are sequences tested against T1, Zap1 (UniProt P47043) (assay: PBM E-score (8-mer binding enrichment) (E-score (-0.5 to 0.5)); higher = stronger / more preferred TF binding). Details: protein concentration: 200 nM; construct: GST-full length.
T1 sequence: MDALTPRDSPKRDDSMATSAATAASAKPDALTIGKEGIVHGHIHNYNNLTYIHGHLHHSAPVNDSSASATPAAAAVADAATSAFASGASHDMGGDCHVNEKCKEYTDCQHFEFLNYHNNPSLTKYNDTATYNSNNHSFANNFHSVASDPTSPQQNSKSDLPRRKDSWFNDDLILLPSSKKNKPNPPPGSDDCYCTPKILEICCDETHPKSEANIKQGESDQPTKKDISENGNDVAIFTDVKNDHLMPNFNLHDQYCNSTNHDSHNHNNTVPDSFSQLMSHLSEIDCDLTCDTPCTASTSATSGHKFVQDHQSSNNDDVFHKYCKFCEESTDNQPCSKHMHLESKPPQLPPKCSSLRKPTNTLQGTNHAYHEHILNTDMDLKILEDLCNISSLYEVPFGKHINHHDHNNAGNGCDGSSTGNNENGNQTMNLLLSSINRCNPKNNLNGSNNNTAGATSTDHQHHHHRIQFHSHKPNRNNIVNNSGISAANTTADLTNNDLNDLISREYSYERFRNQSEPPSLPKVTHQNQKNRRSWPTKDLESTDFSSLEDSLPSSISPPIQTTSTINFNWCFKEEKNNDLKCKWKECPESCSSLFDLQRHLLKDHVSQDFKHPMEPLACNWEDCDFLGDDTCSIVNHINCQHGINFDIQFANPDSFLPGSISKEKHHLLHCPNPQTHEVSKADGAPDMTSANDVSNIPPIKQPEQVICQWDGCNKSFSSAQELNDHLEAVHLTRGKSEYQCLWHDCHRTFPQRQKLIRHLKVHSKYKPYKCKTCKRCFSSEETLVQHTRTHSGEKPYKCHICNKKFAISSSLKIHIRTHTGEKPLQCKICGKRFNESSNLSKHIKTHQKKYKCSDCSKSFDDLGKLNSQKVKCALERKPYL
Method: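 Universal 'all 10-mer' protein binding microarrays (Agilent AMADID 015681) probed with GST-tagged S. cerevisiae TFs (full-length or DBD) made by in vitro transcription/translation (PURExpress), about 100-200 nM. Bound TF was detected with fluorescent anti-GST. Each ungapped 8-mer (which stands for itself and its reverse complement) is scored by the PBM enrichment score (E-score), a modified Wilcoxon-Mann-Whitney statistic from -0.5 to +0.5, computed with the Universal PBM Analysis Suite. Scale: above 0.35 generally sequence-specific binding.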

Row | Sequence | PBM E-score
1 | AAGGGTAT | 0.421
2 | GAGCTATA | -0.233
3 | CAATGAGC | -0.126
4 | AATGACCT | 0.393
5 | CCTTTCTA | 0.121
6 | ACGGCTCC | -0.198
7 | CAGATTAC | 0.0563
8 | GCGCACAC | -0.234
9 | CCTTTAAC | 0.352
10 | AAGGTCGT | 0.334
11 | ACCCTAGG | 0.428
12 | AAGATGCG | -0.058
13 | TCTGAGAA | -0.0814
14 | CATGACCG | 0.177
15 | ATACCAAA | 0.153
16 | ACAACTAT | 0.204
17 | CGGGTTTC | 0.289
18 | CCGCGCGC | 0.0679
19 | AGAGCGTG | -0.169
20 | GTGGGTGA | 0.0723
21 | GCCCTTAA | 0.112
22 | GGATAGAA | 0.0515
23 | ACGACTCG | -0.134
24 | AAGGTCAC | 0.417
25 | GGGTCATA | 0.432

Row | Sequence | PBM E-score
26 | GTACTGAC | 0.0986
27 | ATGGGTCG | 0.0454
28 | TCCCTTAA | 0.0619
29 | GTAACCAA | 0.417
30 | GAAGCATC | -0.258
31 | TCCCATAA | 0.182
32 | ACAACCGC | 0.285
33 | AGAGGTCA | 0.41
34 | CCCATAAG | 0.236
35 | AACCCCTA | 0.389
36 | GATACCCA | 0.184
37 | ACCCTCCG | 0.228
38 | ATGGTCAC | 0.312
39 | GGTTAAAA | 0.385
40 | AATGACGT | -0.0682
41 | AGAAACCG | 0.0611
42 | GCGTTATA | 0.218
43 | AAGGGTAA | 0.393
44 | GTAATGCA | -0.157
45 | GGCAACCC | 0.358
46 | GTTAACTA | 0.263
47 | GTGCCCTA | -0.314
48 | ACCCTAAA | 0.416
49 | GGATAACA | -0.0812
50 | ACCGTTAA | 0.256

Row | Sequence | PBM E-score
51 | GCGTACCC | 0.106
52 | GGTAATAC | 0.248
53 | CCACAACC | 0.411
54 | CGAGCGAA | -0.162
55 | ACAGGGTG | 0.199
56 | ATTATACC | 0.338
57 | ATTGTGAC | 0.159
58 | GGGGGTAA | -0.0883
59 | ACCTTGGA | 0.195
60 | AACGCTGG | -0.174
61 | AAAACCCG | 0.131
62 | AGGGGTCA | 0.438
63 | GGTCATGA | 0.346
64 | AATTCTAC | 0.104
65 | TAACCCCA | 0.424
66 | GGCCTCTA | 0.0229
67 | CAACCCCA | 0.42
68 | ATGCTAGG | -0.159
69 | ACTCCTTG | 0.0145
70 | CCAGGCCG | -0.0809
71 | AACCATGC | 0.156
72 | GAGAACTC | -0.146
73 | CTCTCACC | 0.0392
74 | GAAACTCC | -0.206
75 | TCTACACA | 0.0487

Row | Sequence | PBM E-score
76 | GAGTGTCA | 0.035
77 | GGTGACCA | 0.283
78 | CTACCCTA | 0.291
79 | GAATGGAC | 0.0207
80 | CCACAGCC | -0.17
81 | GCGGGTTA | 0.366
82 | CCTGTGAG | 0.133
83 | AGGTCGTG | 0.353
84 | ACCCACCA | 0.177
85 | AGGGTTTC | 0.232
86 | GATAACTA | 0.231
87 | ACCACCGA | 0.172
88 | CCACCTGA | 0.0282
89 | ACCCTAAC | 0.414
90 | CACCGCGA | 0.0268
91 | CGTATCGA | -0.133
92 | CGGAACCG | 0.169
93 | CGTACTCA | -0.0651
94 | GGGTAGTA | 0.219
95 | CAGGTTTC | 0.198
96 | TCCATAAA | 0.061
97 | AAGGGTCC | 0.274
98 | AATTCGAG | -0.131
99 | CGTTACAA | 0.121
100 | CAACTGTC | -0.0568

Row | Sequence | PBM E-score
101 | AGGTTGCC | 0.088
102 | TGGGTTAA | 0.359
103 | AGCAATGG | -0.133
104 | CCCCTACC | 0.0857
105 | CTTGGTTC | 0.232
106 | CCCCTAGG | 0.16
107 | CCCCTCCC | 0.0739
108 | GCTGTGGA | -0.0748
109 | GAGGTAAA | 0.199
110 | AGTCGCGA | 0.113
111 | AGCTGGCG | -0.283
112 | CCGAGACC | 0.197
113 | CGTTAAGA | -0.0174
114 | CCAGGGGG | -0.095
115 | AGTCATGA | 0.0992
116 | ACCCACAG | 0.2
117 | GGGTAAAC | 0.194
118 | CGGGGCTA | -0.15
119 | ATCAGTAC | -0.0201
120 | CTCGATCC | -0.0316
121 | CCCTGCGG | 0.292
122 | GCCTACTA | -0.0183
123 | GGTAGTAC | 0.248
124 | CGGGTCGC | 0.0356
125 | CGTCAGTC | -0.206

Row | Sequence | PBM E-score
126 | GTAACCTA | 0.458
127 | AAGTTGCT | -0.0577
128 | GCCGGTTA | 0.33
129 | CGGGTTTA | 0.205
130 | CGTTACAC | 0.0157
131 | GCAGATGC | -0.337
132 | ACATCTGG | 0.0376
133 | CCGAGCAC | -0.0385
134 | CAACTGGC | -0.0185
135 | CCCTTGAC | 0.193
136 | AGAACCAT | 0.184
137 | AGTAACAA | 0.161
138 | GGTAGTTA | 0.339
139 | AACGTTAC | 0.111
140 | AGCCCCCT | -0.406
141 | CCTGGTGA | 0.0199
142 | AGGTCACT | 0.25
143 | ATGACCTC | 0.442
144 | CAGGTCAG | 0.0791
145 | CGGTCCCA | -0.0137
146 | ACCAGCGG | 0.0819
147 | ATTGCGGG | 0.11
148 | GCAGTAAA | 0.104
149 | CCCATTAA | -0.0317
150 | TCAACCAA | 0.118

Row | Sequence | PBM E-score
151 | AATAAGGA | -0.00733
152 | GGCATCCA | -0.107
153 | ACCTTTGG | 0.236
154 | GCGGTAAA | 0.165
155 | AGGTTACG | 0.459
156 | AGGTCATG | 0.416
157 | GAAAGGTA | 0.363
158 | CGTTATAA | 0.247
159 | CGGTATAA | 0.0772
160 | ACCCCGGG | 0.34
161 | GGAACCTA | 0.146
162 | GGTGTAAC | 0.262
163 | CCAACCCG | 0.148
164 | ACAAAGGC | 0.0392
165 | AGGGTCCA | 0.214
166 | ATCCTCAC | 0.0272
167 | TAACCACA | 0.417
168 | ATACCGCA | 0.0517
169 | CGATCCAC | 0.00013
170 | AAAGTGGA | -0.0378
171 | AACCCTGG | 0.392
172 | CCCCCAAA | -0.22
